Records with an inconclusive call do not appear. Unmarked numbers belong to inactive results. Calls come from the whole dose curve; as a rule, active = well fitted curve in the direction sought with a large enough effect; inconclusive = small, poorly fitted or top-dose-only effect, or another doubt; inactive = no such curve, though single readings can be large; an effect the other way counts as inactive or inconclusive.
Assay: Cell Viability - LYMP2-004 (AID 966);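 note: plate controls were DMSO only for no effect and tetraoctylammonium bromide control for full effect; nearly all actives have a fitted effect of over 65% in size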
Conditions: LYMP2-004 lymphoblastoid cell viability, qHTS; series mostly up to 92.2 µM; activity change, negative = cytotoxicity: at the top concentration
Procedure, shortened: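 Acute toxicity is scored as a concentration-dependent drop in intracellular ATP, quantified by luciferase luminescence, in human lymphoblastoid cells exposed to compound for 24 hr. AC50 derives from Hill-equation modelling.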

| SMILES | activity change, negative = cytotoxicity [%] |
| --- | --- |
| CC(C)OC(=O)Cc1ccccc1 | 14.5 |
| ClCC(Br)CBr (configuration not stated) | 4.63 |

Assay: Cell Viability - LYMP2-005 (AID 967);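 note: plate controls were DMSO only for no effect and 92 µM tetraoctylammonium bromide control for full effect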
Conditions: LYMP2-005 lymphoblastoid cell viability; series mostly up to 92.2 µM; activity change, negative = viability loss: at the top concentration
Procedure, shortened: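 qHTS viability screen in LYMP2-005 cells: 24 h at 37 C with compound, ATP luminescence via CellTiter-Glo, AC50 from Hill curves.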

| SMILES | activity change, negative = viability loss [%] |
| --- | --- |
| Nc1cc(Cl)ccc1Cl | 10.6 |
| ClCc1ccccc1 | 16.1 |
| CCC/C=N/O | 8.22 |
| COc1c(C(C)(C)C)cc([N+](=O)[O-])c(C)c1[N+](=O)[O-] | 6.49 |
| O=S(=O)(Cl)c1ccccc1 | -11.7 |
| C=CCOCC1CO1 (configuration not stated) | 14 |
| c1ccoc1 | 1.28 |
| ClC(Cl)(Cl)C(Cl)(Cl)Cl | 7.36 |
| CCOC(=O)C1OC1(C)c1ccccc1 (configuration not stated) | 4.78 |
| ClC(Cl)C(Cl)Cl | -0.446 |
| C=CCCl | -2.52 |
| Oc1c(Cl)cccc1Cl | -15.4 |
| Brc1cccc(-c2ccccc2)c1 | -9.94 |
| C=CCO | -6.34 |
| OCCCCO | -16.3 |
| Cc1ccccc1[N+](=O)[O-] | -6.41 |
| Cc1ccc(N)c(C)c1 | 4.55 |
| C1CC2OC2CC1C1CO1 (configuration not stated) | 14.5 |
| CN(C)C(=O)Cl | 13.4 |
| CC(=O)NNc1ccccc1 | -25.2 |
| Cc1ccc(N=C=O)cc1N=C=O | 8.48 |
| O=C(Cl)OCc1ccccc1 | 0.949 |
| CCN(CC)N=O | 4.64 |
| OCC(Cl)CCl (configuration not stated) | 4.43 |
| CC(C)CON=O | 3.56 |
| CC[N+](=O)[O-] | 9.31 |
| CC(C)(Cl)[N+](=O)[O-] | -3.7 |
| C[N+](=O)[O-] | 2.69 |
| ClCC(Br)CBr (configuration not stated) | 8.71 |

Assay: Cell Viability - LYMP2-009 (AID 968);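 note: 0% = DMSO alone and the full-kill end = tetraoctylammonium bromide at 92 µM; nearly all actives have a fitted effect of over 55% in size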
Conditions: LYMP2-009 lymphoblastoid cell viability; series mostly up to 92.2 µM; activity change, negative = viability loss: at the top concentration

| SMILES | activity change, negative = viability loss [%] |
| --- | --- |
| CC(C#N)CCC#N (configuration not stated) | 1.89 |
| Nc1cc(Cl)ccc1Cl | 0.982 |
| Nc1cccc(Cl)c1 | -1.22 |
| ClCc1ccccc1 | -11.3 |
| CCC/C=N/O | 2.69 |
| COc1c(C(C)(C)C)cc([N+](=O)[O-])c(C)c1[N+](=O)[O-] | -4.53 |
| O=S(=O)(Cl)c1ccccc1 | -0.121 |
| C=CCOCC1CO1 (configuration not stated) | 3.92 |
| Clc1ccccc1 | -7.24 |
| ClC(Cl)(Cl)C(Cl)(Cl)Cl | -7.75 |
| CCOC(=O)C1OC1(C)c1ccccc1 (configuration not stated) | -5.86 |
| C/C=C/CC#N | -12.3 |
| ClC(Cl)C(Cl)Cl | -3.24 |
| C=CCCl | -8.38 |
| Oc1c(Cl)cccc1Cl | -3.1 |
| Brc1cccc(-c2ccccc2)c1 | -0.328 |
| C=CCO | -17.3 |
| OCCCCO | -3.62 |

| SMILES | activity change, negative = viability loss [%] |
| --- | --- |
| Nn1cnnc1 | -7.89 |
| BrCCc1ccccc1 | -7.95 |
| Cc1ccccc1[N+](=O)[O-] | -8.41 |
| CCCCOC(=O)c1ccccc1N | 0.624 |
| Clc1cc(Cl)c(Cl)c(Cl)c1 | -10.5 |
| Cc1ccc(N)c(C)c1 | -3.38 |
| C1CC2OC2CC1C1CO1 (configuration not stated) | -0.495 |
| CN(C)C(=O)Cl | -10.3 |
| Cc1ccc(N=C=O)cc1N=C=O | -4.65 |
| O=C(Cl)OCc1ccccc1 | -7.64 |
| C=CC(=O)OC | -10.7 |
| OCC(Cl)CCl (configuration not stated) | -7.96 |
| CC(C)CON=O | -4.63 |
| CC[N+](=O)[O-] | -0.637 |
| CC(C)(Cl)[N+](=O)[O-] | -6.12 |
| C[N+](=O)[O-] | -11.4 |
| CC(C)OC(=O)Cc1ccccc1 | 2.34 |
| ClCC(Br)CBr (configuration not stated) | -2.51 |

Reference: PubChem BioAssay (NCATS)
